Measurements from article PMC8222333, “AsCas12a ultra nuclease facilitates the rapid generation of therapeutic cell medicines”.

B1: CTTA (dsDNA)
DNA 1: GCTATCTAGTGCTCAGTACGCACTGCTTAAGGAAACTTCTGGCAGGACCAGGTCATGAGATCGGAAGAGCACACGTCTGAACTCCAGTCA
DNA 2: TGACTGGAGTTCAGACGTGTGCTCTTCCGATCTCATGACCTGGTCCTGCCAGAAGTTTCCTTAAGCAGTGCGTACTGAGCACTAGATAGC
RNA: AAUUUCUACUCUUGUAGAUAGGAAACUUCUGGCAGGACC
B2: GTTC (dsDNA)
DNA 1: GCTATCTAGTGCTCAGTACGCACTGGTTCAGGAAACTTCTGGCAGGACCAGGTCATGAGATCGGAAGAGCACACGTCTGAACTCCAGTCA
DNA 2: TGACTGGAGTTCAGACGTGTGCTCTTCCGATCTCATGACCTGGTCCTGCCAGAAGTTTCCTGAACCAGTGCGTACTGAGCACTAGATAGC
RNA: AAUUUCUACUCUUGUAGAUAGGAAACUUCUGGCAGGACC
B3: CTTT (dsDNA)
DNA 1: GCTATCTAGTGCTCAGTACGCACTGCTTTAGGAAACTTCTGGCAGGACCAGGTCATGAGATCGGAAGAGCACACGTCTGAACTCCAGTCA
DNA 2: TGACTGGAGTTCAGACGTGTGCTCTTCCGATCTCATGACCTGGTCCTGCCAGAAGTTTCCTAAAGCAGTGCGTACTGAGCACTAGATAGC
RNA: AAUUUCUACUCUUGUAGAUAGGAAACUUCUGGCAGGACC
B4: TATC (dsDNA)
DNA 1: GCTATCTAGTGCTCAGTACGCACTGTATCAGGAAACTTCTGGCAGGACCAGGTCATGAGATCGGAAGAGCACACGTCTGAACTCCAGTCA
DNA 2: TGACTGGAGTTCAGACGTGTGCTCTTCCGATCTCATGACCTGGTCCTGCCAGAAGTTTCCTGATACAGTGCGTACTGAGCACTAGATAGC
RNA: AAUUUCUACUCUUGUAGAUAGGAAACUUCUGGCAGGACC
B5: TATA (dsDNA)
DNA 1: GCTATCTAGTGCTCAGTACGCACTGTATAAGGAAACTTCTGGCAGGACCAGGTCATGAGATCGGAAGAGCACACGTCTGAACTCCAGTCA
DNA 2: TGACTGGAGTTCAGACGTGTGCTCTTCCGATCTCATGACCTGGTCCTGCCAGAAGTTTCCTTATACAGTGCGTACTGAGCACTAGATAGC
RNA: AAUUUCUACUCUUGUAGAUAGGAAACUUCUGGCAGGACC
B6: TATG (dsDNA)
DNA 1: GCTATCTAGTGCTCAGTACGCACTGTATGAGGAAACTTCTGGCAGGACCAGGTCATGAGATCGGAAGAGCACACGTCTGAACTCCAGTCA
DNA 2: TGACTGGAGTTCAGACGTGTGCTCTTCCGATCTCATGACCTGGTCCTGCCAGAAGTTTCCTCATACAGTGCGTACTGAGCACTAGATAGC
RNA: AAUUUCUACUCUUGUAGAUAGGAAACUUCUGGCAGGACC
B7: CTTG (dsDNA)
DNA 1: GCTATCTAGTGCTCAGTACGCACTGCTTGAGGAAACTTCTGGCAGGACCAGGTCATGAGATCGGAAGAGCACACGTCTGAACTCCAGTCA
DNA 2: TGACTGGAGTTCAGACGTGTGCTCTTCCGATCTCATGACCTGGTCCTGCCAGAAGTTTCCTCAAGCAGTGCGTACTGAGCACTAGATAGC
RNA: AAUUUCUACUCUUGUAGAUAGGAAACUUCUGGCAGGACC
B8: GTTT (dsDNA)
DNA 1: GCTATCTAGTGCTCAGTACGCACTGGTTTAGGAAACTTCTGGCAGGACCAGGTCATGAGATCGGAAGAGCACACGTCTGAACTCCAGTCA
DNA 2: TGACTGGAGTTCAGACGTGTGCTCTTCCGATCTCATGACCTGGTCCTGCCAGAAGTTTCCTAAACCAGTGCGTACTGAGCACTAGATAGC
RNA: AAUUUCUACUCUUGUAGAUAGGAAACUUCUGGCAGGACC
B9: TCTA (dsDNA)
DNA 1: GCTATCTAGTGCTCAGTACGCACTGTCTAAGGAAACTTCTGGCAGGACCAGGTCATGAGATCGGAAGAGCACACGTCTGAACTCCAGTCA
DNA 2: TGACTGGAGTTCAGACGTGTGCTCTTCCGATCTCATGACCTGGTCCTGCCAGAAGTTTCCTTAGACAGTGCGTACTGAGCACTAGATAGC
RNA: AAUUUCUACUCUUGUAGAUAGGAAACUUCUGGCAGGACC
B10: GTTG (dsDNA)
DNA 1: GCTATCTAGTGCTCAGTACGCACTGGTTGAGGAAACTTCTGGCAGGACCAGGTCATGAGATCGGAAGAGCACACGTCTGAACTCCAGTCA
DNA 2: TGACTGGAGTTCAGACGTGTGCTCTTCCGATCTCATGACCTGGTCCTGCCAGAAGTTTCCTCAACCAGTGCGTACTGAGCACTAGATAGC
RNA: AAUUUCUACUCUUGUAGAUAGGAAACUUCUGGCAGGACC
B11: GTTA (dsDNA)
DNA 1: GCTATCTAGTGCTCAGTACGCACTGGTTAAGGAAACTTCTGGCAGGACCAGGTCATGAGATCGGAAGAGCACACGTCTGAACTCCAGTCA
DNA 2: TGACTGGAGTTCAGACGTGTGCTCTTCCGATCTCATGACCTGGTCCTGCCAGAAGTTTCCTTAACCAGTGCGTACTGAGCACTAGATAGC
RNA: AAUUUCUACUCUUGUAGAUAGGAAACUUCUGGCAGGACC
B12: CTTC (dsDNA)
DNA 1: GCTATCTAGTGCTCAGTACGCACTGCTTCAGGAAACTTCTGGCAGGACCAGGTCATGAGATCGGAAGAGCACACGTCTGAACTCCAGTCA
DNA 2: TGACTGGAGTTCAGACGTGTGCTCTTCCGATCTCATGACCTGGTCCTGCCAGAAGTTTCCTGAAGCAGTGCGTACTGAGCACTAGATAGC
RNA: AAUUUCUACUCUUGUAGAUAGGAAACUUCUGGCAGGACC
B13: TCCC (dsDNA)
DNA 1: GCTATCTAGTGCTCAGTACGCACTGTCCCAGGAAACTTCTGGCAGGACCAGGTCATGAGATCGGAAGAGCACACGTCTGAACTCCAGTCA
DNA 2: TGACTGGAGTTCAGACGTGTGCTCTTCCGATCTCATGACCTGGTCCTGCCAGAAGTTTCCTGGGACAGTGCGTACTGAGCACTAGATAGC
RNA: AAUUUCUACUCUUGUAGAUAGGAAACUUCUGGCAGGACC

biological target: dAsCas12a WT (Acidaminococcus sp., UniProt U2UMQ6 1-1307, D908A;E993A;D1235A); assay: Spec-seq (native PAGE EMSA with sequencing of bound and unbound); 25 mM Tris-HCl pH 7.4, 150 mM KCl, 5 mM MgCl2, 10% glycerol, 1 mM DTT, 40 ng/uL salmon sperm DNA; 400 nM Cas12a, 480 nM crRNA, 50 nM library, 37 C 1 h; native P; high values mean tight binding; conditions: not given

Binder | binding signal [lnKA]
B1 | -6.66
B2 | -7.08
B3 | -8.63
B4 | -8.56
B5 | -8
B6 | -9
B7 | -7.38
B8 | -8.41
B9 | -6.18
B10 | -7.73
B11 | -6.86
B12 | -6.68
B13 | -8.69

biological target: dAsCas12a Ultra (Acidaminococcus sp., UniProt U2UMQ6 1-1307, M537R;F870L;D908A;E993A;D1235A); assay: Spec-seq (native PAGE EMSA with sequencing of bound and unbound); 25 mM Tris-HCl pH 7.4, 150 mM KCl, 5 mM MgCl2, 10% glycerol, 1 mM DTT, 40 ng/uL salmon sperm DNA; 400 nM Cas12a, 480 nM crRNA, 50 nM library, 37 C 1 h; native PAGE at room temperature; high values mean tight binding; conditions: protein: recombinant

Binder | binding signal [lnKA]
B1 | -4.22
B2 | -4.74
B3 | -7.25
B4 | -7.72
B5 | -7.14
B6 | -8.06
B7 | -5.08
B8 | -7.18
B9 | -3.71
B10 | -5.6
B11 | -4.67
B12 | -4.32
B13 | -6.14

biological target: dAsCas12a E174R (Acidaminococcus sp., UniProt U2UMQ6 1-1307, E174R;D908A;E993A;D1235A); assay: as above; conditions: protein: recombinant;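 note: relative affinity from the bound to unbound sequence frequency ratio in Spec-seq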

Binder | binding signal [lnKA]
B1 | -2.38
B2 | -4.51
B3 | -6.84
B4 | -6.33
B5 | -4.71
B6 | -6.65
B7 | -4.65
B8 | -6.98
B9 | -2.54
B10 | -5.33
B11 | -3
B12 | -3.79
B13 | -6.06

biological target: dAsCas12a S542R (Acidaminococcus sp., UniProt U2UMQ6 1-1307, S542R;D908A;E993A;D1235A); assay: as above; conditions: protein: recombinant;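 note: relative affinity from the bound to unbound sequence frequency ratio in Spec-seq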

Binder | binding signal [lnKA]
B1 | -4.07
B2 | -4.83
B3 | -7.35
B4 | -7.21
B5 | -6.54
B6 | -7.42
B7 | -5.07
B8 | -7.04
B9 | -4.59
B10 | -5.32
B11 | -4.46
B12 | -4.75
B13 | -1.93

biological target: dAsCas12a K548R (Acidaminococcus sp., UniProt U2UMQ6 1-1307, K548R;D908A;E993A;D1235A); assay: as above; conditions: protein: recombinant

Binder | binding signal [lnKA]
B1 | -5.75
B2 | -5.84
B3 | -8.41
B4 | -6.57
B5 | -6.91
B6 | -7.66
B7 | -6.66
B8 | -8.38
B9 | -8.57
B10 | -6.8
B11 | -6
B12 | -5.73

biological target: d-enCas12a (Acidaminococcus sp., UniProt U2UMQ6 1-1307, E174R;S542R;K548R;D908A;E993A;D1235A); assay: as above; conditions: protein: recombinant

Binder | binding signal [lnKA]
B1 | -0.581
B2 | -0.632
B3 | -2.97
B4 | -0.993
B5 | -0.769
B6 | -1.93
B7 | -1.7
B8 | -2.65
B9 | -3.31
B10 | -1.41
B11 | -0.547
B12 | -0.728
B13 | -0.958

biological target: d-enCas12a-Ultra (Acidaminococcus sp., UniProt U2UMQ6 1-1307, E174R;S542R;K548R;M537R;F870L;D908A;E993A;D1235A); assay: as above; conditions: protein: recombinant;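 note: relative affinity from the bound to unbound sequence frequency ratio in Spec-seq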

Binder | binding signal [lnKA]
B1 | -0.177
B2 | -0.198
B3 | -0.647
B4 | -0.399
B5 | -0.324
B6 | -0.687
B7 | -0.41
B8 | -0.552
B9 | -0.837
B10 | -0.361
B11 | -0.184
B12 | -0.217
B13 | -0.245
